LmPK inh – LmPK (Leishmania mexicana) enzyme inhibition. Potency, µM (series often up to 57.5 µM), most hits filed as inhibitors. purified LmPK, Kinase-Glo ATP luminescence, 1 h. Q27686. hit rate 0.37% among 290,000
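In 50 mM imidazole pH 7.2 with 7 mM MgCl2, LmPK (0.1 nM) turned over PEP (0.5 mM) and ADP (0.1 mM) for 1 h at room temperature. Luciferase read-out of ATP.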
CHX counter – counter-screen hit for Shiga toxin inhibitors, cycloheximide; hit rate 12% among 300,000; max response, %; cell reporter, cycloheximide protein synthesis inhibition counterscreen; in the data active = max response mostly above about 13%, no sharp cut-off; inactive = mostly below about 14%; also: read at 38.3 µM for the half of the compounds with a filed dose
RE007 growth inh – less growth of the S. pombe RE007 Vpr strain | S. pombe RE007 Vpr strain, BacTiter-Glo ATP luminescence, 24 h | Potency, µM (highest dose often 92.2 µM), most hits filed as inhibitors | hit rate 0.21% among 360,000; active = well fitted falling curve with a large enough effect; inconclusive = small, poorly fitted or top-dose-only effect; inactive = no such curve, though single readings can be large or run the other way; also: nearly all actives have a fitted effect of over 50% in size
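Fission yeast RE007 carrying one integrated HIV-1 vpr copy, seeded at OD 0.01 in PMG+AL medium with 23 nL pinned compound. Grown 24 h at 30 degrees; viability read by BacTiter-Glo luminescence after 5 min.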
Shiga toxin inh – Shiga toxin inhibition | Vero cells, Shiga toxin protein synthesis inhibition reporter | inhibition, % at 38.7 µM | hit rate 9.2% among 290,000; in the data active = inhibition mostly above about 28%, no sharp cut-off; inactive = mostly below about 43%
FBPA Giardia inh – Giardia lamblia aldolase inhibition; purified Giardia FBPA; AID 2451; Potency, µM (titrated, usually from 59.6 µM), hits mostly inhibitors; hit rate 0.71% among 290,000; also: nearly all actives have a fitted effect of over 55% in size
Target sequence (A8B2U2 whole entry, looked up): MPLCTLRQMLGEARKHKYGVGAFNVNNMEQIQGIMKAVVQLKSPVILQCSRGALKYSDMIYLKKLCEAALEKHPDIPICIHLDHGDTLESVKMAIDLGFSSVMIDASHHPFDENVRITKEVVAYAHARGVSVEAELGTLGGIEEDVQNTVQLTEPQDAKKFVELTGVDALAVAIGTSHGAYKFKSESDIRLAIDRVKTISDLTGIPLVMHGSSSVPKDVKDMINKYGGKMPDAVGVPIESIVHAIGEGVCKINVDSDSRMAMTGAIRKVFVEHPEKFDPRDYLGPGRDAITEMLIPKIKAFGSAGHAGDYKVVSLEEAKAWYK
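40 nM FBPA preincubated 10 min at RT with compound (up to 57.5 uM final), then substrate plus GAPDH/TPI/NAD/arsenate coupling and diaphorase/resazurin added. Fluorescence read after 20 min at RT, 525/598 nm.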
TbPYK inhibitor – inhibitors of Trypanosoma brucei pyruvate kinase | Q57TT1 | TbPYK enzyme, Kinase-Glo Plus ATP luminescence, 45 min | Potency, µM (series often up to 76.8 µM), actives largely listed as inhibitors | hit rate 0.12% among 410,000 | AID 624173; also: nearly all actives have a fitted effect of over 50% in size
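Screened from lowest to highest concentration, compounds were pinned into TbPYK/substrate mixtures, and ADP (130 uM final) was added. Plates sat at room temperature for 45 min prior to Kinase-Glo Plus detection by luminescence.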
Of the large screens only hits and unclear results are named; the others gave an inactive call. Shown is part of a subset that was picked to be rich in hits. Unless noted, calls follow the shape of the dose curve; as a rule, active = well fitted curve in the direction sought with a large enough effect; inconclusive = small, poorly fitted or top-dose-only effect, or another doubt; inactive = no such curve, though single readings can be large; an effect the other way counts as inactive or inconclusive.

CCCc1c(C)[nH]c2ccc(C(=O)O)cc2c1=S	FBPA Giardia inh inconclusive, TbPYK inhibitor inconclusive
CCOc1ncccc1C(=O)Nc1nc(C(C)(C)C)cs1	none
Brc1ccc(OCCCOc2cccc3cccnc23)cc1	none (no result: Shiga toxin inh)
Cc1cccc(-c2cc3nc4c(c(N5CCOCC5)n3n2)CCCC4)c1	CHX counter 32.0, Shiga toxin inh 72.8
COc1ccc(-c2nc[nH]c2[N+](=O)[O-])cc1	none
CCSc1nc2n(n1)C(c1ccc(C(=O)O)cc1)C(C(=O)Nc1ccccc1C)=C(C)N2 (configuration not stated)	none (no result: LmPK inh, CHX counter, RE007 growth inh, Shiga toxin inh, FBPA Giardia inh)
Cc1ccc2cccc(OCCCOc3ccccc3F)c2n1	CHX counter 25 (no result: Shiga toxin inh)
CC(c1ccccc1)N1C(=O)c2ccccc2C1O (configuration not stated)	none
Cc1cccc(N=Nc2c(C)c(C#N)c(O)[nH]c2=O)c1	CHX counter 14
Cc1nnc(SCc2nnc(-c3ccccc3Br)o2)n1-c1ccccc1	none
N#C/C(=C\c1ccc(O)cc1)c1nc2ccccc2o1	CHX counter 37, Shiga toxin inh 117
Cc1cccc(C)c1NC(=O)CN(C)C(=O)c1cccc(NS(=O)(=O)c2ccccc2)c1	none (no result: LmPK inh, CHX counter, Shiga toxin inh, FBPA Giardia inh)
CCOc1ccc(N2C(=O)CC(Cc3cc(C)cc(C)c3)C2=O)cc1 (configuration not stated)	none
COc1ccccc1NC(=O)Nc1nnc(CC(=O)Nc2ccccc2)s1	none (no result: RE007 growth inh, TbPYK inhibitor)
c1ccc(-c2nnc(-c3ccccc3)o2)cc1	LmPK inh inconclusive, CHX counter 30.7, RE007 growth inh inconclusive, Shiga toxin inh 85.5
Cn1c(-c2ccc3c(c2)OCO3)cnc1NC(=O)CCC(=O)NCCc1ccccc1	CHX counter 18, Shiga toxin inh 65
CCc1cc2c(=O)n(-c3ccc(C)cc3)cnc2s1	CHX counter 53, Shiga toxin inh 74
CC(=O)Nc1nnc(COc2ccccc2)s1	CHX counter 21, Shiga toxin inh 55
COc1cccc(C(=O)Nc2cc(C)on2)c1OC	CHX counter 49, Shiga toxin inh 76
CC(C)NCCCCOc1ccc(Br)cc1Cl	none
NC1=NC(c2ccccc2C(F)(F)F)N(c2ccc(F)c(Cl)c2)C(N)=N1 (configuration not stated)	none
Cc1cc(N2CCC(C)CC2)nc2ccc(N3C(=O)CCC3=O)cc12	CHX counter 18
CCC(=O)c1ccc(OCC(=O)NCCc2ccccn2)cc1	none
Cc1ccc(NC(=O)C(=O)NCc2ccccn2)cc1	CHX counter 29, Shiga toxin inh 87
C/C(=N/NC(=O)c1cc(C2CC2)[nH]n1)c1cccs1	LmPK inh 22µM, CHX counter 25
O=C(C#Cc1ccccc1)Nc1ccc(F)cc1	CHX counter 34.3, Shiga toxin inh 32.4
CCOC(=O)c1c(C)[nH]c(C(=O)N2CCCC(C(=O)c3ccccc3OC)C2)c1C (configuration not stated)	CHX counter 12
CCC1CN2CCC1CC2[C@@H](NC(=S)Nc1cc(C(F)(F)F)cc(C(F)(F)F)c1)c1cccc2ccc(OC)cc12 (some centres not stated)	none (no result: LmPK inh, CHX counter, RE007 growth inh, Shiga toxin inh, TbPYK inhibitor)
CCc1ccc(C2=NN(C(C)=O)C(c3ccco3)C2)cc1 (configuration not stated)	LmPK inh 16µM, CHX counter 34, Shiga toxin inh 79
CC(=O)Nc1ccc(N/C(C)=C/C(=O)c2cccnc2)cc1	none
COc1ccc(NC(=O)COC(C)=O)cc1OC	none
CC1CCN(C2CC(=O)N(c3ccccc3)C2=O)CC1 (configuration not stated)	RE007 growth inh 20µM
COc1ccc(C(=O)Nc2ccc3nc(N4CCC(C)CC4)cc(C)c3c2)cc1	none (no result: LmPK inh, CHX counter, RE007 growth inh, Shiga toxin inh, FBPA Giardia inh)
C=CCn1c(-c2ccc(OC)cc2)nc2nc3ccccc3nc21	CHX counter 37
O=C(Nc1ccc2[nH]c(=O)[nH]c2c1)c1cc(F)c(F)cc1Cl	none
C/C(=N\NC(=O)c1ccoc1C)c1cccc2ccccc12	CHX counter 62, Shiga toxin inh 80
Cc1cc(C)cc(OCC(=O)Nc2cc(C)on2)c1	none
COc1cc(/C=C(\C#N)c2nc3ccccc3o2)ccc1O	CHX counter 24, RE007 growth inh inconclusive
NS(=O)(=O)c1ccc(NC(=S)NNC(=O)c2ccc(Br)o2)cc1	CHX counter 15 (no result: FBPA Giardia inh)
COc1cc(-c2nnc(-c3ccccc3)o2)cc(OC)c1OC	none
COc1cc(OC)c(C(=O)OCC(=O)NCCc2ccccc2)cc1OC	none
O=C(Nc1cccc(C(F)(F)F)c1)c1cc(S(=O)(=O)N2CCCC2)c[nH]1	none (no result: LmPK inh, CHX counter, RE007 growth inh, Shiga toxin inh, FBPA Giardia inh)
COc1ccc(Cn2c(/C=C/c3ccccc3)nc3ccccc32)cc1	CHX counter 65, Shiga toxin inh 82
CN(C)/C=C/C(=O)c1cnc(-c2ccc(Cl)cc2)s1	CHX counter 51, Shiga toxin inh 97
O=C(C[n+]1ccccc1)Nc1ccccc1	none (no result: LmPK inh, CHX counter, Shiga toxin inh, FBPA Giardia inh)
Cc1nn(C(C)(C)C)c(C)c1/C=N/OC(=O)Nc1ccc(Cl)c(Cl)c1	none
Cc1c(Br)ccc(NC(=O)CCN2C(=O)C3C4CCC(C4)C3C2=O)c1C (configuration not stated)	CHX counter 19, Shiga toxin inh 34
CCOC(=O)c1ccc(NS(=O)(=O)c2c(C)[nH]c(C)c2C(=O)N2CCCCC2)cc1	none
CCCCNC(=O)c1cc2ccccc2s1	CHX counter 38, Shiga toxin inh 71
CC(C)OC(=O)C(C)Oc1ccc(C(=O)NCCc2ccccc2)cc1 (configuration not stated)	CHX counter 25, Shiga toxin inh 40
O=C(N/N=C/c1ccc2c(c1)OCO2)c1cc2ccccc2o1	CHX counter 12
Brc1ccccc1-n1nnc(-c2nccs2)n1	CHX counter 49, Shiga toxin inh 77
CCC1CCCCN1C(=O)CCn1c(=O)oc2ccccc21 (configuration not stated)	none (no result: LmPK inh, CHX counter, Shiga toxin inh, FBPA Giardia inh)
CCCC12CN3CC(C)(CN(C1)C3c1ccc(OCc3ccccc3)cc1)C2=O (configuration not stated)	none (no result: LmPK inh, CHX counter, RE007 growth inh, Shiga toxin inh, FBPA Giardia inh)
CCN(CC)S(=O)(=O)c1cccc(NC(=O)CCNC(=O)c2ccc([N+](=O)[O-])cc2)c1	CHX counter 14, Shiga toxin inh 48
C=CCn1c(CCCOc2ccc(Cl)cc2Cl)n[nH]c1=S	CHX counter 19, Shiga toxin inh 54

Screening results (PubChem BioAssay)
